Only some compounds are listed: those with a hit (about 3.3% of all), similar ones and a draw of the others.
Sm TGR inh = blocks Schistosoma mansoni thioredoxin glutathione reductase | Q962Y6 | purified TGR, DTNB reduction, TNB absorbance 405 nm | Potency, µM (top dose mostly 114 µM), actives largely listed as inhibitors | 3% of 360,000 active; further: nearly all actives have a fitted effect of over 60% in size
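TGR 20 nM + NADPH 100 uM (dispensed conc.), cpd preinc 15 min RT; start with NADPH (500 uM addition) then DTNB (15 mM addition). Kinetic TNB absorbance, 405 nm filter. Four-parameter Hill fit across titration.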
Tb PYK inh = T. brucei pyruvate kinase inhibition | AID 624173 | Potency, µM (series often up to 76.8 µM), most hits filed as inhibitors | TbPYK enzyme, Kinase-Glo Plus ATP luminescence, 45 min | 0.12% of 410,000 active | Q57TT1; further: nearly all actives have a fitted effect of over 50% in size
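T. brucei PYK with substrate was exposed to pin-transferred compounds across a concentration series, then started with 130 uM ADP (final). After 45 min at room temperature, Kinase-Glo Plus luminescence was read, normalized and curve-fitted.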
LmPK inhibitor = blocks Leishmania mexicana pyruvate kinase activity. Q27686. purified LmPK, Kinase-Glo ATP luminescence, 1 h. Potency, µM (doses to about 57.5 µM), hits mostly inhibitors. 0.37% of 290,000 active. AID 1721
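Purified LmPK (0.1 nM) converted ADP (0.1 mM) to ATP with PEP (0.5 mM) in imidazole buffer pH 7.2 with KCl and MgCl2, 1 h at room temperature. ATP was read by Kinase-Glo luminescence; data normalized to uninhibited and no-enzyme controls.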
Giardia FBPA inh-1 = inhibitors of Giardia lamblia fructose-1,6-bisphosphate aldolase; 0.71% of 290,000 active; A8B2U2; AID 2451; Potency, µM (series often up to 59.6 µM), usual class: inhibitors; purified Giardia FBPA; further: nearly all actives have a fitted effect of over 55% in size
Target sequence (A8B2U2 whole entry, looked up): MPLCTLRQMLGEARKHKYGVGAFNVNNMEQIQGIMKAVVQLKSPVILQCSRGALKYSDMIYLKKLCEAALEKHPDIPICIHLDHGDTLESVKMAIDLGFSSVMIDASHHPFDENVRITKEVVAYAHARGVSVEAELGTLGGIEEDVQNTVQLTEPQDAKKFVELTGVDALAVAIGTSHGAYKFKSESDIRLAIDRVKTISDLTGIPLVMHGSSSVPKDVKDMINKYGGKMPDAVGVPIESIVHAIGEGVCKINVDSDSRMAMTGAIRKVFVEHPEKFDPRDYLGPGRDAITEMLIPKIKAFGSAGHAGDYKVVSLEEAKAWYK
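Giardia FBPA (40 nM reagent) was preincubated 10 min at RT with compound (up to 57.5 uM final), then substrate plus GAPDH/TPI/NAD/arsenate coupling system with diaphorase/resazurin was added; resorufin fluorescence (525/598 nm) was read after 20 min.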
RE007 growth inh = less growth of the S. pombe RE007 Vpr strain | S. pombe RE007 Vpr strain, BacTiter-Glo ATP luminescence, 24 h | Potency, µM (doses to about 92.2 µM), usual class: inhibitors | 0.21% of 360,000 active | AID 651644; active means well fitted falling curve with a large enough effect; inconclusive means small, poorly fitted or top-dose-only effect; inactive means no such curve, though single readings can be large or run the other way; further: nearly all actives have a fitted effect of over 50% in size
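Fission yeast RE007 carrying one integrated HIV-1 vpr copy, seeded at OD 0.01 in PMG+AL medium with 23 nL pinned compound. Grown 24 h at 30 degrees; viability read by BacTiter-Glo luminescence after 5 min.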
Giardia growth = Giardia lamblia growth inhibition. shares compounds with Giardia FBPA inh-1. Giardia lamblia trophozoite growth inhibition. Potency, µM (doses to about 57.5 µM), most hits filed as inhibitors. 5% of 1,500 active. AID 2785;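 further: trophozoites exposed to compound for 48 h at 37 °C; nearly all actives have a fitted effect of over 70% in size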
Mammal cell tox = toxic to mammalian cells in Giardia aldolase counter-screen. 4% of 1,500 active. Potency, µM (doses to about 57.5 µM), hits mostly inhibitors. mammalian cell viability counter-screen, qHTS. shares compounds with Giardia FBPA inh-1;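 further: Chinese hamster ovary cells used as mammalian cytotoxicity surrogate; viability measured as cellular ATP by luminescence; compound exposure lasted 48 h before reading; nearly all actives have a fitted effect of over 60% in size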
Giardia FBPA inh-2 = confirmation of Giardia fructose-bisphosphate aldolase inhibitors; shares compounds with Giardia FBPA inh-1; purified Giardia aldolase enzyme activity, qHTS; Potency, µM (titrated, usually from 57.5 µM), actives largely listed as inhibitors; 5% of 1,500 active; AID 2787; further: nearly all actives have a fitted effect of over 45% in size
Rabbit FBPA inh = selectivity test for Giardia aldolase inhibitors: rabbit aldolase; shares compounds with Giardia FBPA inh-1; Rabbit muscle FBPA enzyme inhibition, selectivity counter-screen; Potency, µM (titrated, usually from 57.5 µM), hits mostly inhibitors; 4% of 1,500 active; AID 2794; further: nearly all actives have a fitted effect of over 60% in size
Target sequence (P00883 whole entry, looked up): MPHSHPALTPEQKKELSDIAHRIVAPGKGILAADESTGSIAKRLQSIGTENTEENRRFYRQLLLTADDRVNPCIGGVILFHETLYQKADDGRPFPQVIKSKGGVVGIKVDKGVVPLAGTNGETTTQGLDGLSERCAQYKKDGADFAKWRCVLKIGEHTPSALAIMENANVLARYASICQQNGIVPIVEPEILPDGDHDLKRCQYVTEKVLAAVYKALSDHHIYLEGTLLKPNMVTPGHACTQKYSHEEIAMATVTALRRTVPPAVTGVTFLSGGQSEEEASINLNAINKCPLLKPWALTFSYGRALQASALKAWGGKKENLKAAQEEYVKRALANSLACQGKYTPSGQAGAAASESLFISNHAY
GAPDH coupling = counter-screen for Giardia aldolase inhibitors: GAPDH coupling enzyme | 6% of 1,500 active | AID 2795 | Potency, µM (top dose mostly 57.5 µM), actives largely listed as inhibitors | GAPDH coupling enzyme counterscreen, biochemical, qHTS | shares compounds with Giardia FBPA inh-1; further: nearly all actives have a fitted effect of over 55% in size
Numbers stand for hits; . = inactive; ? = inconclusive; / = no result shown; ! = a repeat was not active; [ ] = dose if it differs, or a comment. Unless noted, the call rests on the fitted dose curve; in most records, active means well fitted curve in the direction sought with a large enough effect; inconclusive means small, poorly fitted or top-dose-only effect, or another doubt; inactive means no such curve, though single readings can be large; an effect the other way counts as inactive or inconclusive.

SMILES	Sm TGR inh	Tb PYK inh	LmPK inhibitor	Giardia FBPA inh-1	RE007 growth inh	Giardia growth	Mammal cell tox	Giardia FBPA inh-2	Rabbit FBPA inh	GAPDH coupling
O=C(NC(=S)N(CCO)Cc1ccccc1)c1ccc(S(=O)(=O)N2CCCC2)cc1	.	.	.	8.9µM	.	.[10.4 µM]	.	.	.	.
CC1=NN(C(N)=S)C(=O)C1N=Nc1ccccc1C(=O)O (configuration not stated)	?	.	.	14.1µM	.	.[10.4 µM]	.	.	.	.
Cc1nnc(N/N=C/c2ccc(-c3ccccc3F)o2)n1N	.	.	.	16µM	.	?	.	16µM	?	?
CCc1cccc(NC(=O)C2CCCN2C(=O)Nc2ccc(C)cc2)c1 (configuration not stated)	.	.	.	.	.	/	/	/	/	/
CC1CN(C(=O)COC(=O)Cc2c(F)cccc2Cl)CC(C)O1 (configuration not stated)	.	.	/	/	.	/	/	/	/	/
O=C(NCCc1ccc(Cl)cc1)C1CCC(CNc2nc(=S)[nH]c3ccccc23)CC1 (configuration not stated)	.	.	.	.	.	/	/	/	/	/
CC(C)(C)c1ccc(OCC(O)CN2CCN(C(=O)c3ccccc3)CC2)cc1 (configuration not stated)	.	.	.	14.1µM	.	.	.	.	.	.
O=C(Nc1ccccc1N1CCCC1)c1ccco1	?	.	.	.	.	/	/	/	/	/
COc1ccc(CCN(C)C(=O)C2CCCN(C3CCN(Cc4ccccc4)CC3)C2)cc1OC (configuration not stated)	.	.	.	18µM	.	?	.	.	.	.
Cc1nc2ccccc2n1/N=C/c1ccc([N+](=O)[O-])o1	/	.	/	/	?	/	/	/	/	/
O=C(NC(=S)Nc1ncc(Br)cc1Br)c1ccccc1	.	.	.	6.3µM	.	.	.	.	.	.
O=C(Nc1ccc(N2CCOCC2)c(Cl)c1)c1ccc(Cl)cc1	.	.	.	16µM	.	?	.	?	?	?
O=C(C1=NN[C@@H]2C(=O)N(c3ccccc3C(F)(F)F)C(=O)[C@H]12)c1cnccn1	.	.	.	.	.	/	/	/	/	/
CCOC(=O)[C@]12Cc3cc(C)ccc3[C@H]1N(C)C(=O)c1cc(OC)ccc12	/	.	/	/	.	/	/	/	/	/
CCN1CCN(CC(=O)Nc2cc(C(F)(F)F)ccc2OCCOC)CC1	.	.	.	6.29µM	.	.	.	.	.	.
CCC(=O)Oc1ccc(NC(=O)c2ccco2)cc1	/	.	.	.	.	/	/	/	/	/
O=c1/c(=C/c2ccco2)sc2n1CN(c1ccccc1)CN=2	.	.	.	.	.	/	/	/	/	/
S=C(Nc1ccccc1)Nc1nccs1	11µM	.	.	0.63µM!	/	.	20µM	.	.	.
C=CCSc1nc2sc3c(c2c(=O)[nH]1)CC(C)(C)OC3	/	.	/	/	.	/	/	/	/	/
CN(CCC#N)C(=S)NC(=O)c1ccc(S(=O)(=O)N2CCOCC2)cc1	.	.	.	16µM	.	.	.	.	.	.
Cc1ccnc(SCc2cc(=O)c(OC(=O)c3cc([N+](=O)[O-])ccc3Cl)co2)n1	.	.	.	.	.	/	/	/	/	/
Cc1ccccc1OCC(O)Cn1c2ccccc2c2ccccc21 (configuration not stated)	.	.	.	.	?	/	/	/	/	/
Cc1ccc(C)c(C(=O)CSc2nc(N)cc(=O)[nH]2)c1	.	.	.	.	.	/	/	/	/	/
CC1CCN(S(=O)(=O)c2ccc(C(=O)Nc3nnc(C4=COCCO4)o3)cc2)CC1	.	.	.	/	.	/	/	/	/	/
O=C(CCc1nnc(Cc2c[nH]c3ccccc23)o1)NC(C1CC1)C1CC1	?	.	.	.	.	/	/	/	/	/
SMILES	Sm TGR inh	Tb PYK inh	LmPK inhibitor	Giardia FBPA inh-1	RE007 growth inh	Giardia growth	Mammal cell tox	Giardia FBPA inh-2	Rabbit FBPA inh	GAPDH coupling
C=CCSc1n[nH]c(-c2cccs2)n1	.	.	.	13µM	.	.	.	.	.	.
COc1ccc(C(=O)NCCC(=O)NCc2cc(=O)n(C)c(=O)n2C)cc1	.	.	.	/	.	/	/	/	/	/
O=C(C1=NN[C@@H]2C(=O)N(c3cccc(F)c3)C(=O)[C@H]12)c1cnccn1	3.2µM	.	.	16µM	.	?	.	.	.	.
COc1ccccc1N1CCN(CC(=O)Nc2ccc3c(c2)OCCO3)CC1	.	.	.	17.7µM	.	.	.	.	.	.
O=C(Nc1ccc(S(=O)(=O)Nc2ncccn2)cc1)c1ccccc1NS(=O)(=O)c1ccc(F)cc1	/	.	.	.	.	/	/	/	/	/
O=C(Nc1ccc(F)cc1)c1cc2ccccc2o1	.	.	.	.	.	/	/	/	/	/
CC(C)c1ccccc1-n1c(-c2cccnc2)n[nH]c1=S	.	?	.	.	.	/	/	/	/	/
CCCCC(=O)NC(=S)Nc1nnn(CCC)n1	.	.	.	1.8µM	.	.	40µM	.	.	?
CC(=O)NNc1cccc(Cl)n1	?	.	.	.	.	/	/	/	/	/
CC(C)Cn1c(SCC(=O)NCCCN2CCCC2=O)nc2ccccc21	.	.	/	/	.	/	/	/	/	/
COc1ccc(NC(=O)CCCS(=O)(=O)c2nc(-c3ccc(OC)c(OC)c3)cc(C(F)(F)F)n2)cc1OC	?	.	/	/	/	/	/	/	/	/
COC(=O)c1sc(NC(=S)NC(=O)c2cccc(Br)c2)nc1C	.	.	.	11µM	.	.	.	.	.	.
CC(C(=O)Nc1ccccc1C(F)(F)F)N1CCN(C)CC1 (configuration not stated)	.	.	.	16µM	.	.[10.4 µM]	.	.	.	.
O=C(CNCC1CCCO1)NCc1ccco1 (configuration not stated)	?	.	.	16µM	.	?	.	.	.	.
O=C(CSc1cccc[n+]1[O-])Nc1ccccc1Oc1ccccc1	.	.	.	6.3µM	?	.	20µM	.	.	.
CCOc1ccc(NC(=S)NC(=O)c2cccnc2)c([N+](=O)[O-])c1	.	.	.	8.9µM	.	35µM	.	.	.	.
O=C(CSc1cccc[n+]1[O-])CSc1cccc[n+]1[O-]	.	.	.	16µM	7.9µM	.[10.4 µM]	10µM	.	.	.
C[N+](C)=C1SCC(C)(/C=N/O)S1 (configuration not stated)	.	.	.	14.1µM	.	.	.	.	.	.
CC(C)c1ccc(S(=O)(=O)/N=C2/C=C(Sc3ncn[nH]3)C(=O)c3ccccc32)cc1	0.28µM	14µM	?	0.45µM	?	7.1µM	25µM	3.5µM	16µM	3.5µM
Cc1ccc(NC(=O)CN(C)C(=O)c2cccc(S(=O)(=O)N3CCc4ccccc4C3)c2)cc1	/	.	/	/	.	/	/	/	/	/
NC(=S)NNc1cccc(Cl)c1	.	.	.	13µM	?	.	.	.	.	.
